In PubChem BioAssay AID2546 (National Center for Advancing Translational Sciences (NCATS), 2010) one finds Potency data, which are given here for 69 compounds.

Among all 310,000 compounds or so, about 11,000 (3.5%) were called active. Another 8% or so got no clear call; they are omitted. Calls come from the whole dose curve; as a rule, active = well fitted inhibition curve with a large enough effect; inconclusive = small, poorly fitted or top-dose-only effect, or effect the other way; inactive = flat fitted curve, though single readings scatter. The entries come from a sample that favours actives as a whole. Entries that show only a call come without a potency.
Potency is the fitted concentration of half-maximal effect.

This experiment in a line: VP16 counterscreen qHTS for inhibitors of ROR gamma transcriptional activity.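 Note: Gal4-VP16 expression switched on by copper sulfate through the metallothionein promoter; nearly all actives have a fitted effect of over 50% in size.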 Particulars: Drosophila S2 Gal4-VP16 UAS-luciferase, luminescence, 20 h; series mostly up to 53.6 µM.
With `Cc1ccccc1NC(=O)CSc1ccc2nnc(-c3ccccn3)n2n1`, the Potency result was “inactive”.

In the case of `OC(COc1ccc(F)cc1Cl)CN1CCc2ccccc2C1` (centres undefined), the Potency entry was “inactive”.

As for `Cc1ccc(-n2c(C)cc(/C=N\NC(=O)CC(=O)NC(C)C)c2C)cc1`, the Potency entry is “inactive”.

As to `Cc1cccc(NC(=O)c2nc(S(=O)(=O)Cc3ccccc3)ncc2Cl)c1`, the Potency was 4.47 µM (active).

As to `O=C(Nc1ccc2cn[nH]c2c1)c1ccc(S(=O)(=O)N2CCOCC2)cc1`, the Potency entry was “inactive”.

In the case of `CS(=O)(=O)c1ccc2nc(NC(=O)c3ccc(N4CCCC4=O)cc3)sc2c1`, the Potency entry is “inactive”.

For the compound `COc1cccc2c(C)c(C(=O)O)[nH]c12`, the Potency was 10 µM (active).

Consider `COc1cccc(-n2c(=S)[nH]c3c(oc4ccccc43)c2=O)c1`, for which the Potency was 11.2 µM (active).

With `Cc1cc(/C=N/NC(=O)c2cccnc2)c(C)n1CC(C)C`, the Potency result was “inactive”.

Regarding `COc1cc(C(=O)N[C@@H](C)C(=O)NCc2ccco2)cc(OC)c1OC`, the Potency entry is “inactive”.

Take `S=c1[nH]nc(-c2cccnc2)n1/N=C/C(Cl)=C\c1ccccc1`: the Potency was 7.08 µM (active).

For `O=C(O)COc1ccc(-c2nccc(-c3cccs3)n2)cc1`, the Potency is 15.8 µM (active).

As for `O=C(CSc1nc2ccccc2s1)Nc1ccc(C(=O)O)cc1`, the Potency result was “inactive”.

As to `COc1cccc(/C=N/Nc2ncc(C(F)(F)F)cc2Cl)c1O`, the Potency is 3.16 µM (active).

Turning to `COc1ccc2nc(Nc3nc4ccc(NC(C)=O)cc4s3)sc2c1`, the Potency is 7.08 µM (active).

Take `CCOC(=O)c1ccc(NC(=O)c2cc(=O)[nH]c3ccccc23)cc1`: the Potency result is “inactive”.

Take `N#CC1(NC(=O)COC(=O)CCN=C2NS(=O)(=O)c3ccccc32)CCCCC1`: the Potency entry is “inactive”.

With `COc1ccc(C(=O)N/N=C(\C)CC(=O)Nc2ccc(Cl)cn2)cc1`, the Potency entry is “inactive”.

Regarding `O=C(Nc1ccc(S(=O)(=O)Nc2ncccn2)cc1)C12CC3CC(CC(C3)C1)C2`, the Potency entry is “inactive”.

With `CCc1ccccc1NC1c2ccccc2C(=O)N1c1cccnc1` (centres undefined), the Potency entry is “inactive”.

In the case of `C[n+]1ccc(C(=O)NCc2ccccc2)cc1`, the Potency result is “inactive”.

In the case of `Cc1onc(-c2ccccc2)c1C(=O)NNC(=S)NC(=O)c1ccc(F)cc1`, the Potency was 2 µM (active).

Turning to `O=C(Nc1ccccc1)N1CCN(Cc2ccccc2)CC1`, the Potency result is “inactive”.

As to `C/C(=N\NC(=O)NC1CCCCC1)c1ccc(OC(F)F)cc1OC(F)F`, the Potency entry was “inactive”.

Consider `O=C1CCC(C(=O)N2CCCCO2)CN1Cc1cccc(C(F)(F)F)c1` (centres undefined), for which the Potency entry was “inactive”.

Regarding `COc1ccc(C(=O)NC(=S)NNC(=O)c2c(-c3ccccc3)noc2C)cc1`, the Potency is 5.62 µM (active).

Take `CC(=O)N1c2ccc(S(=O)(=O)NCCC(=O)N(C)C3CCCCC3)cc2CC1C` (centres undefined): the Potency entry is “inactive”.

With `C#CC(C)(C)NC(=O)c1cnc(-c2ccccc2)nc1-c1ccccc1`, the Potency result is “inactive”.

As to `CN(c1ccccc1)S(=O)(=O)c1ccc(NC(=O)COc2ccccc2)cc1`, the Potency entry is “inactive”.

Turning to `COc1cccc2c(N/N=C/c3ccco3)cc(C)nc12`, the Potency entry is “inactive”.

Regarding `Cc1ccc(NC(=S)NCCc2ccc(Cl)cc2)c(C)c1`, the Potency was 3.16 µM (active).

For the compound `O=[N+]([O-])c1ccc2nc(-c3ccccn3)[nH]c2c1`, the Potency was 6.31 µM (active).

On to `Cc1ccnc(N2C(=O)c3ccccc3C2Nc2ccc3c(c2)OCCO3)c1` (centres undefined), for which the Potency entry is “inactive”.

As for `CN(Cc1ccccc1)C(=O)C(=O)c1cn(CC(=O)N2CCCC2)c2ccccc12`, the Potency result is “inactive”.

Take `COc1cc(OC)c(C(=O)NCc2ccc3c(c2)OCO3)cc1OC`: the Potency result was “inactive”.

As to `CCN(C(=O)c1cc([N+](=O)[O-])ccc1NCc1cccnc1)c1ccccc1`, the Potency result was “inactive”.

Take `Cc1cc(N/N=C\c2ccc(Br)cc2)nc(-n2nc(C)cc2C)n1`: the Potency is 1.41 µM (active).

As for `c1coc(CNc2ncnc3ccccc23)c1`, the Potency is 10 µM (active).

Take `C=CCc1ccccc1OCC(=O)N/N=C/c1ccccc1OCC`: the Potency entry was “inactive”.

Turning to `CSc1ncc(C(=O)Nc2ccc(C)cc2C)c(C)n1`, the Potency result is “inactive”.

`CCc1cccc(OC2OC(CO)C(O)C(O)C2NC(C)=O)c1` (centres undefined): the Potency entry was “inactive”.

Consider `CCc1ccc(C(=O)NC(=S)Nc2ccccc2N2CCOCC2)cc1`, for which the Potency was 3.16 µM (active).

`CC(=O)Nc1ccc(S(=O)(=O)N2CCC(C(=O)NC3CC3)CC2)cc1`: the Potency result was “inactive”.

For `C[C@H](C(=O)CC(=O)OC(C)(C)C)[C@H](O)c1ccc(C(F)(F)F)cc1`, the Potency entry was “inactive”.

Regarding `Oc1ccccc1/C=N/n1c(-c2cccs2)n[nH]c1=S`, the Potency entry is “inactive”.

On to `C/C(=N\NC(=O)c1cccnc1)c1ccc(-c2ccccc2)cc1`, for which the Potency result was “inactive”.

On to `COc1ccc(NS(=O)(=O)c2ccc(NC(=S)NC(=O)CC(C)C)cc2)cc1`, for which the Potency entry is “inactive”.

As for `C=CCn1c(SCC(=O)NC23CC4CC(CC(C4)C2)C3)nc(O)cc1=O`, the Potency result is “inactive”.

Take `c1cnc(N2CCN(c3ccc4ccccc4n3)CC2)nc1`: the Potency result was “inactive”.

For `O=C(C1CCN(Cc2ccc(Cl)cc2)CC1)N1CCN(Cc2ccc3c(c2)OCO3)CC1`, the Potency result was “inactive”.

`COc1ccc(C(=O)Nc2ccccc2C(=O)N2CCN(c3ccccc3)CC2)cc1`: the Potency result is “inactive”.

On to `O=C(CCc1ccccc1)NCc1cccnc1`, for which the Potency result is “inactive”.

`COc1cc(/C(=C/c2ccccc2)c2ccccc2)c2c(c1)oc1ccccc12`: the Potency entry is “inactive”.

For the compound `Oc1ccc(Cl)cc1/C=N/c1nc2ccccc2[nH]1`, the Potency result is “inactive”.

In the case of `COc1ccc(CCNC(=O)C2CCCN(S(=O)(=O)c3ccc(OC)cc3)C2)cc1` (centres undefined), the Potency result was “inactive”.

With `COc1cc(NC(=O)Nc2ccc(C)cc2)cc([N+](=O)[O-])c1`, the Potency result was “inactive”.

As for `CCNC(=S)N(CCN(CC)CC)Cc1cc2cc3c(cc2[nH]c1=O)OCCO3`, the Potency result is “inactive”.

Turning to `COc1ccc(CCC(C)N2CCc3ccccc3C2)cc1` (centres undefined), the Potency result was “inactive”.

Consider `COc1ccccc1CC(=O)NCCc1c[nH]c2ccccc12`, for which the Potency result was “inactive”.

`Cc1ccc(NC(=O)C2CCCN2S(=O)(=O)c2cccc3cccnc23)c(C)c1` (centres undefined): the Potency entry is “inactive”.

`O=C1CCN(C(=S)NCCc2ccccc2)CC1`: the Potency entry was “inactive”.

With `Cn1c(-c2ccc(F)cc2)cnc1SCC(=O)NNC(=O)Cc1ccccc1`, the Potency entry was “inactive”.

Consider `COC(=O)c1ccc(COc2ccc(/C=C/C(=O)c3ccc(OC)c(CSCC(=O)O)c3)cc2OC)cc1`, for which the Potency result was “inactive”.

As for `COc1ccc(NC(=O)C/C(C)=N/NC(=O)c2cnccn2)cc1Cl`, the Potency entry was “inactive”.

Take `CCOc1ccc(-c2n[nH]c(C)c2-c2ccccn2)c(O)c1`: the Potency entry was “inactive”.

As for `COc1ccc2c(CC(=O)N3CCc4cc(OC)c(OC)cc4C3)coc2c1`, the Potency entry was “inactive”.

For `COc1ccc(S(=O)(=O)Nc2ccc(O)c(Sc3nc4ccccc4s3)c2)cc1`, the Potency entry is “inactive”.

Regarding `COc1cccc(N(C(=O)c2snc(C(N)=O)c2N)C(C(=O)NCC2CCCO2)c2c[nH]c3ccccc23)c1` (centres undefined), the Potency result is “inactive”.

Take `CCOC(=O)CCNC(=O)N1CCCC(C(=O)c2ccccc2SC)C1` (centres undefined): the Potency result was “inactive”.
